A short description of this test: supercomplex reporter luminescence per Hoechst cell count – Hoechst nuclei count (AID 1645838).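 For all read-outs here: control cybrid cells.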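 For z-score: higher means more mitochondrial supercomplex formation.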 The settings on record: Cells, luminescence/Hoechst cell count ratio; for z-score: stronger effect = higher value; for cell count: measured here: cell number, Hoechst nuclei count.
The mark [1] stands for this setting: library stock concentration (final well concentration not given) 80 uM.
The mark [2] stands for this setting: library stock concentration (final well concentration not given) 400 uM.
The mark [3] stands for this setting: library stock concentration (final well concentration not given) 2 mM.
The mark [4] stands for this setting: library stock concentration (final well concentration not given) 10 mM.
The mark [5] stands for this setting: library stock concentration (final well concentration not given) 46 uM.
Where [6] appears, read: library stock concentration (final well concentration not given) 278 uM.
The mark [7] stands for this setting: library stock concentration (final well concentration not given) 1.67 mM.

“And” between values parts separate entries of the source, which are not always exact repeats. Equal values may be shown once. Screen size: about 2,000 compounds; about 100 (5%) were called active. Cut-off read from the data, not from the text of the source: active = z-score above about 2; inactive = the rest. Many of the other results were omitted from the sample, so actives are more common in it than they were.

Turning to `CCCCCCCCCCCCCCCC(=O)SCCOP(=O)([O-])OCC[N+](C)(C)C`, the z-score was 0.0631 (inactive) and the cell count is 5610.
For the compound `COc1cc(C(=O)N2CCC(N3CCN(C)CC3)CC2)ccc1Nc1ncc2c(n1)N(C)c1ccccc1C(=O)N2C`, the z-score is, setting by setting: under setting [1], -0.05 (inactive); under setting [2], 0.293 (inactive); under setting [3], 2.34 (active); under setting [4], 4.4 (active). Besides, the cell count runs as follows: under setting [1], 4870; under setting [2], 4880; under setting [3], 4160; under setting [4], 3320.
Consider `CCC1C(=O)N(C)c2cnc(Nc3ccc(C(=O)NC4CCN(C)CC4)cc3OC)nc2N1C1CCCC1` (stereo not given), for which the outcome runs as follows: (library stock 80 µM) “inactive; censored for cell count”; (library stock 400 µM) “inactive; censored for cell count”; (library stock 2 mM) “inactive; censored for cell count”; (library stock 10 mM) “inactive; censored for cell count”.
As to `COc1cc(C(=O)NC2CCN(C)CC2)ccc1Nc1ncc2c(n1)N(C1CCCC1)C(C)CC(=O)N2C` (stereo not given), the outcome (library stock 10 mM) is “inactive; censored for cell count”. Besides, the z-score under setting [1] is -0.18 (inactive), the z-score under setting [2] is -0.538 (inactive) and the z-score under setting [3] is -0.076 (inactive). Moreover, the cell count by setting is: under setting [1], 4460; under setting [2], 4710; under setting [3], 4310.
Take `CCCCC[C@@H](O)/C=C/[C@@H]1[C@H](C/C=C\CCCC(=O)O)[C@@H](O)C[C@H]1O`: the z-score was -0.594 (inactive) and the cell count was 5750.
Consider `COCCOc1ccc2c(c1)ncn2-c1ccc2cccc(N3CCC(N)CC3)c2n1`, for which the outcome (library stock 10 mM) is “inactive; censored for cell count”. Besides, the z-score by setting is: under setting [1], 1.84 (inactive); under setting [2], 2.21 (active); under setting [3], 2.12 (active). In addition, the cell count by setting is: under setting [1], 4940; under setting [2], 5070; under setting [3], 4020.
Take `CCCCC[C@H](O)CC[C@@H]1[C@@H](C/C=C\CCCC(=O)O)[C@@H](O)C[C@H]1O`: the z-score was -1.49 (inactive) and the cell count was 6030.
Taken in the same sequence, the figures for `CCCCC[C@H](O)/C=C/[C@@H]1[C@H](CCCCCCC(=O)O)[C@@H](O)C[C@H]1O` were 0.0726 (inactive) and 4940.
Take `CCN(CC)c1ccc(C2=C(Cl)C(=O)c3ncccc3C2=O)cc1`: the z-score was -0.697 (inactive) and the cell count turned out to be 3780.
Consider `c1nc2nc(Nc3ccc(N4CCOCC4)cc3)nc(NC3CCCCC3)c2[nH]1`, for which the outcome runs as follows: (library stock 2 mM) “inactive; censored for cell count”; (library stock 10 mM) “inactive; censored for cell count”. Besides, the z-score reads like this: under setting [1], -0.0131 (inactive); under setting [2], 1.19 (inactive). The cell count under setting [1] amounted to 4690 and the cell count under setting [2] was determined as 2200.
As to `c1ccc2c(Oc3nc(Nc4ccc(N5CCOCC5)cc4)c4ncn(C5CCCCC5)c4n3)cccc2c1`, the z-score was -0.437 (inactive) and the cell count was found to be 5560.
With `Cc1cc(N2CCOCC2)ccc1Nc1nc(NC2CCCCC2)c2[nH]cnc2n1`, the z-score is -0.914 (inactive) under setting [5], -0.363 (inactive) under setting [6], 3.33 (active) under setting [7] and 3.68 (active) under setting [4]. Besides, the cell count is, setting by setting: under setting [5], 7450; under setting [6], 5730; under setting [7], 2040; under setting [4], 2130.
For the compound `NC(N)=NN=Cc1ccc(Cl)c(Cl)c1`, the z-score was -0.108 (inactive) under setting [1], 0.196 (inactive) under setting [2], -0.953 (inactive) under setting [3] and -0.658 (inactive) under setting [4]. Moreover, the cell count runs as follows: under setting [1], 5310; under setting [2], 4750; under setting [3], 4910; under setting [4], 4260.
As to `CCCCC[C@H](O)/C=C/[C@H]1[C@H](O)CC(=O)[C@@H]1CCCCCCC(=O)NCCO`, the z-score was 0.115 (inactive) and the cell count came out at 5420.
Taken in the same sequence, the figures for `NC1=NC(=O)/C(=C/c2ccc(O)cc2)S1` were 0.333 (inactive) and 5020.
Regarding `CCCCCCCC/C=C\CCCCCCCC(=O)OCC(O)COP(=O)(O)O` (stereo not given), the z-score is -0.58 (inactive) and the cell count was determined as 5650.
On to `O=C(O)CCC/C=C\C[C@@H]1[C@@H](/C=C/[C@@H](O)COc2cccc(C(F)(F)F)c2)[C@H](O)C[C@@H]1O`, for which the z-score was -0.654 (inactive) and the cell count was 5730.
Regarding `Cc1ccc(COC(=O)N2CCC(CNc3ncccn3)C(F)C2)cc1` (stereo not given), the z-score reads like this: under setting [1], -0.136 (inactive); under setting [2], 0.087 (inactive); under setting [3], -0.148 (inactive); under setting [4], -0.243 (inactive). Moreover, the cell count was determined as 5400 under setting [1], 5130 under setting [2], 5140 under setting [3] and 5210 under setting [4].
Turning to `O=C(O)c1ccc(-c2c[nH]c3ncc(-c4ccccc4)cc23)cc1C1CCCC1`, the z-score was -0.226 (inactive) under setting [5], -0.179 (inactive) under setting [6], -0.154 (inactive) under setting [7] and 2.58 (active) under setting [4]. Besides, the cell count under setting [5] came to 6280, the cell count under setting [6] amounted to 6090, the cell count under setting [7] was 5580 and the cell count under setting [4] was 1970.
As for `CCCS(=O)(=O)Nc1ccc(F)c(C(=O)c2c[nH]c3ncc(-c4ccc(Cl)cc4)cc23)c1F`, the z-score runs as follows: under setting [1], -0.652 (inactive) and -0.181 (inactive); under setting [2], -0.587 (inactive) and -0.185 (inactive); under setting [3], -0.572 (inactive) and -0.608 (inactive); under setting [4], 0.969 (inactive) and -0.885 (inactive). For the same compound, the cell count runs as follows: under setting [1], 4780 and 6010; under setting [2], 4780 and 5900; under setting [3], 4410 and 5850; under setting [4], 2140 and 5020.
Take `Cn1cc(C=C2C(=O)Nc3cccnc32)c2ccccc21`: the z-score is -0.136 (inactive) under setting [1], -0.0135 (inactive) under setting [2], -0.221 (inactive) under setting [3] and -0.519 (inactive) under setting [4]. The cell count runs as follows: under setting [1], 5300; under setting [2], 5320; under setting [3], 5410; under setting [4], 4520.
For the compound `Cn1c(SCC(=O)N2CCCC2C(=O)Nc2ccccc2-c2ccccc2)nc2ccccc21` (stereo not given), the z-score reads like this: under setting [1], -0.422 (inactive); under setting [2], -0.389 (inactive); under setting [3], -0.142 (inactive); under setting [4], -0.283 (inactive). Also, the cell count under setting [1] worked out at 5510, the cell count under setting [2] is 5800, the cell count under setting [3] stood at 5780 and the cell count under setting [4] was found to be 5710.
`CC(C)CCOc1ccc(NC(=S)Nc2ccc(OCCC(C)C)cc2)cc1`: the z-score is -0.0536 (inactive) and the cell count stood at 5220.
